Screens as filed in PubChem BioAssay.
Most compounds without a hit are left out; they make up all but 6.2% or so of the library.
FMDV inh: antivirals against foot and mouth disease virus; FMDV antiviral cell-based qHTS; Potency, µM (doses to about 57.9 µM), without a hit: at the top dose activity change, negative = inhibition, most hits filed as inhibitors; 1.2% of 410,000 active; AID 1159524; calls by dose curve; tested in HEK293T cells; further: read-out not given here; potency means the concentration at half of the fitted maximal effect; nearly all actives have a fitted effect of over 45% in size
Lassa entry inh: inhibitors of Lassa virus binding or cell entry | Lassa virus pseudotype entry inhibition, cell reporter | Potency, µM (highest dose often 37.9 µM), for inactives: at the highest dose activity change, negative = inhibition, hits mostly inhibitors | 1.2% of 300,000 active | AID 540256; calls by dose curve; tested in HEK293 cells; further: potency means the concentration at half of the fitted maximal effect; nearly all actives have a fitted effect of over 50% in size
MARV entry inh: Marburg virus entry inhibition. Potency, µM (highest dose often 37.8 µM), for inactives: top-dose activity change, negative = inhibition, actives largely listed as inhibitors. Marburg virus pseudotyped entry inhibition, cell reporter. 1.8% of 300,000 active. AID 540276; calls by dose curve; tested in HEK293 cells; further: potency means the concentration at half of the fitted maximal effect
HCMV antiviral: blocks human cytomegalovirus replication | HFF cells, HCMV-luciferase reporter, 72 h; active compounds read low | activity change, negative = inhibition, % at 57.5 µM | 4.5% of 410,000 active | AID 1259415; in the data active means activity change below about -60%; inconclusive means no clear call, values can overlap the other calls; inactive means above about -39%
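Inhibition of viral replication was scored as loss of reporter luminescence in HFFs infected with HCMV-luciferase (MOI 1 PFU/cell) for 72 h; compounds tested at 2 doses, normalized to buffer and Salinomycin controls.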
An asterisk follows results filed as active; ? = inconclusive; · = no result shown; + = active, no number; [ ] = another dose, or the depositor's remark. On the % scale 0 is the no-effect control and ±100 the full control effect.

SMILES	FMDV inh	Lassa entry inh	MARV entry inh	HCMV antiviral
O=C(NCCN1CCN(c2ccccc2)CC1)c1cccc(Br)c1	-27%	-4%	?	19
CSCCC1NC(=O)N(CC(=O)Nc2cc(C)on2)C1=O (stereo unspecified)	-22%	·	·	0
COc1ccc(NC(=S)NNC(=S)Nc2cccc(C(F)(F)F)c2)cc1	14%	?	?	-76*
O=C(O)CNC(=O)c1ccc(NC(=O)/C(=C/c2ccccc2)NC(=O)c2ccccc2Br)cc1	-2%	·	·	-18
CC(=O)[C@@]1(O)C(C)CC2C3C=C(C)C4=Cc5c(cnn5-c5ccccc5)C[C@]4(C)C3C(O)C[C@@]21C (stereo partly specified)	-18%	?	7.9µM*	?
CS(=O)(=O)CCNCc1ccc(-c2ccc3ncnc(Nc4ccc(OCc5cccc(C(F)(F)F)c5)cc4)c3c2)o1	·	28µM*	·	·
O=C(Nc1ccc(Nc2ccncc2)cc1)c1ccc(Nc2ccnc3ccc([N+](=O)[O-])cc23)cc1	5%	-4%	?	-8
CCCc1cc(=O)oc2c(C)c(O[C@@H]3O[C@H](CO)[C@@H](O)[C@H](O)[C@H]3O)ccc12	-12%	-19%	-22%	-66*
COC(=O)c1ccc(C2NC(=S)N(c3ccccc3)C(C)=C2C(=O)Nc2ccccc2OC)cc1 (stereo unspecified)	1%	6.5µM*	?	-1
COc1ccc(C(c2nnnn2Cc2cccs2)N2CCN(c3ccc(F)cc3)CC2)cc1OC (stereo unspecified)	-11%	8.2µM*	?	20
O=C(N/N=C/c1ccc(-c2ccc([N+](=O)[O-])cc2)o1)[C@H]1C[C@@H]1c1ccccc1	15%	?	-23%[46.1 µM]	0
CCC1=C(OC(=O)N(CC)CC)N2C(=O)OC(=NCc3ccccc3)[C@]2(C)[C@H]2C1=CC[C@H]1C(=O)N(CC(=O)OC)C(=O)[C@H]12	71%	·	·	-62*
CC(=O)Nc1ccc(C)cc1NC(C)=O	-5%	1%	21%[46.1 µM]	-2
CCc1cc(=O)oc2cc(C)cc(OC(C)C(=O)NCC(O)c3ccccc3)c12 (stereo unspecified)	14%	·	·	3
CCc1ccc(CNc2ccc(N3CCN(C(C)=O)CC3)cc2)cc1	-24%	?	-24%	-80*
Cc1ccc(OCC(=O)Nc2ccc(S(=O)(=O)N3CCCCC3)cc2)c([N+](=O)[O-])n1	-24%	-4%[46.1 µM]	-12%[46.1 µM]	-5
COc1ccc(Cl)cc1NC(=O)c1cccc(-n2cnnn2)c1	-22%	-4%	-15%	-63*
Cc1cccn2c(=O)c3cc(C(=O)NC4CCCC4)c(=N)n(CC4CCCO4)c3nc12 (stereo unspecified)	-7%	17%	-1%[46.1 µM]	-38
CC(NC(=O)[C@H](C)NC(=O)[C@@H]1CSC2c3ccccc3C(=O)N21)c1ccccc1 (stereo partly specified)	-8%	·	·	5
CC(C)/C=C(/C(=O)c1ccc(Cl)cc1Cl)n1cncn1	35µM*	·	·	-10
COc1cc2c(cc1OC)CN(C(=O)c1ccncc1)CC2	-8%	·	·	-4
Cc1ccc(C)c(NC(=O)CSc2nc3ccc(N4C(=O)c5ccccc5C4=O)cc3s2)c1	-22%	4%	-9%	-12
CCN(CC)S(=O)(=O)c1ccc2c(c1)nc(CCC(=O)Nc1ccc3c(c1)OCO3)n2CC	-9%	16%	?	-68*
COc1ccccc1CCNC(=O)C(=O)NCC1OCCCN1S(=O)(=O)c1cc(C)ccc1C (stereo unspecified)	?	-17%	?	-18
O=C(Cn1ncc2c3ccccc3n(Cc3ccccc3F)c2c1=O)NCCCc1ccccc1	-2%	-3%[46.1 µM]	-10%[46.1 µM]	-3
SMILES	FMDV inh	Lassa entry inh	MARV entry inh	HCMV antiviral
COc1cc(/C=N/NC(=O)c2cc(-c3ccccc3)sc2N)cc(OC)c1OC	-25%	16µM*	?	21
COC(=O)c1ccccc1NC(=O)CN1CCc2ccccc2C1	-24%	-21%	-14%	7
Cc1ccc2nc(-c3ccccn3)cc(C(=O)NC(C)C(C)(C)C)c2c1 (stereo unspecified)	-21%	5%	?	-7
Cc1ccccc1NC1c2ccccc2C(=O)N1Cc1ccco1 (stereo unspecified)	-4%	·	·	69
CCN1CCN(C(=O)c2cnn(-c3ccc(F)cc3F)c2C2CCN(C(=O)OC(C)(C)C)CC2)CC1	-7%	-23%[46.1 µM]	·	+
COCCN=c1scc(-c2cc(OC)c(OC)c(OC)c2)n1/N=C/c1c(C)[nH]c2ccccc12	?	?	11µM*	44
COc1ccccc1CCC(=O)Nc1ccc2c(c1)c(=O)n(C)n2-c1cccs1	-3%	·	·	-84*
C[C@@H]1CNC(=O)c2c(C(=O)Nc3ccc(CNC(=O)OC(C)(C)C)cc3)ncn21	?	·	·	-66*
COc1cc(Nc2c3c(nc4ccccc24)CCC3)cc(OC)c1OC	-15%	-21%	?	-75*
CN(C)CCCn1cnc2c(c1=N)C(c1ccccc1)c1ccc3ccccc3c1O2 (stereo unspecified)	?	·	·	-98*
CCOc1ccc(CCNC(=O)COC(=O)CSc2ccc(C)cc2)cc1OCC	-22%	8%	?	3
CCOc1cc(-c2ccccc2)nc(N)n1	44%	17%	?	7
Cc1ccc(CCNC(=O)c2cc3c(s2)-c2ccccc2OC3)cc1	-15%	·	-1%[46.1 µM]	-89*
O=C(Cc1cccs1)N1CCN(c2nc(-c3ccc(Cl)cc3)cs2)CC1	?	-25%	?	-108*
Cn1c(C(=O)O)cc2c(=O)n3ccccc3nc21	-2%	·	·	-37
C=CCOc1ccc(CNc2nccs2)cc1OCC	-5%	-5%	14%	-64*
O=C(NNc1nc(-c2ccc(F)cc2)cs1)c1ccccc1	13%	?	?	-99*
Cn1c(NC(=O)C2CCCC2)cc(=O)n(C)c1=O	-10%	·	·	4
Cc1ccccc1CN(c1ccc(C(=O)NCCC2=CCCCC2)cc1)S(C)(=O)=O	-25%	16µM*	?	-3
Cc1ccccc1NS(=O)(=O)c1ccc(C(=O)NCC(c2ccccc2)N(C)C)cc1 (stereo unspecified)	-15%	-1%	11µM*	-14
CN(C)CCCNCC(=O)Nc1ccc(Cl)cc1C(=O)c1ccccc1	-8%	-19%[46.1 µM]	11µM*	-4
O=c1nccc(N/N=C/c2ccccc2O)[nH]1	7%	?	5.6µM*	-91*
Cc1ccc(C)c(Cn2c(=O)n(CC3CCC(C(=O)N4CCOCC4)CC3)c(=O)c3sccc32)c1 (stereo unspecified)	?	-2%[46.1 µM]	·	-5
CCCNC(=O)C(Cc1ccccc1)NC(=O)c1ccccn1 (stereo unspecified)	1%	·	·	-8
Cc1nn2c(=O)cc(COC(=O)c3ccc(NC(=O)c4cccc(Br)c4)cc3)nc2s1	18µM*	14%[46.1 µM]	·	11
SMILES	FMDV inh	Lassa entry inh	MARV entry inh	HCMV antiviral
CC[n+]1c(/C=C/N(C)c2ccccc2)oc2ccc(F)cc21	-23%	?	?	-85*
CN(C(=O)c1ccccc1)c1nc2ccccc2s1	-59%	?	8.9µM*	64
Cc1ccc2cc(CN(C(=O)c3ccc4c(c3)OCO4)C3CC3)c(N(C)C)nc2c1	2%	·	·	·
CSc1ccccc1NC(=O)C1(C)CCN1C(=O)Cc1ccc(-c2ccccc2)cc1 (stereo unspecified)	?	·	·	-62*
CC1CCN(Cc2c(C(=O)N/N=C/c3ccccc3O)nnn2-c2nonc2N)CC1	10%	?	3.2µM*	-95*
CCOC(=O)Cc1nnc(NC(=O)CSc2ccc(C)cc2)s1	0%	?	17%	25
COc1cc(/C=C/CN2CCC(C(=O)NC(c3ccc(F)cc3)c3ccc4ccccc4n3)CC2)ccc1OC(C)=O (stereo unspecified)	-19%	·	·	3
CCO[C@H]1OC(C(=O)N2CCN(C)CC2)=C[C@@H](C(C)(C)C)[C@@H]1CCCO	-12%	·	·	-7
